# This is a sample that favours compounds with a hit; in the whole collection about 4.7% have one here.
# RecA intein inh: Mtb RecA intein splicing inhibition; P9WHJ3; cell-free RecA intein splicing, fluorescence; inhibition, % (no concentration beside the values); 290,000 compounds, 0.75% hits; in the data active = inhibition above about 30%
# DUSP3 inh: blocks human VHR1 dual specificity phosphatase; P51452; recombinant VHR phosphatase, pNPP absorbance; inhibition, % at 13.3 µM; 290,000 compounds, 0.52% hits; in the data active = inhibition above about 50%
# Target sequence (P51452 whole entry, looked up): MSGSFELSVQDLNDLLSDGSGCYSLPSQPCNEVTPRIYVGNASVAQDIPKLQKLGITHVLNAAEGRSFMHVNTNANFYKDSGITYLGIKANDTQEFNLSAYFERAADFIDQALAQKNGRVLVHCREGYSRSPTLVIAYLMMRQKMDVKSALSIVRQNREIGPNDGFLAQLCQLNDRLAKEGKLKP
# FBA Mtb inh: inhibitors of M. tuberculosis fructose-bisphosphate aldolase; 360,000 compounds, 2.3% hits; inhibition, % at 1 µM; P9WQA3; purified M. tuberculosis FBA, fluorescence read-out; in the data active = inhibition above about 27%
# GDH-TPI counter-1: counter-screen for M. tuberculosis FBA inhibitors: GDH-TPI coupled enzymes; GDH-TPI coupled enzyme counterscreen, NADH absorbance; inhibition, % at 4.8 µM; 360,000 compounds, 1.2% hits
# CCHF vOTU inh-1: CCHFV vOTU protease inhibition; AID 651958; 370,000 compounds, 0.55% hits; inhibition, % at 11.5 µM; Pep-AMC fluorescence
# 3CLpro inhibitor: SARS-CoV 3CLpro protease inhibition; P0C6X7; recombinant SARS-CoV 3CLpro, quenched FRET peptide cleavage; inhibition, % at 6 µM; 290,000 compounds, 0.14% hits; in the data active = inhibition above about 12%
# Mtb FBA inh conf: Mtb FBA inhibition, confirmed; inhibition, % at 1 µM; shares compounds with FBA Mtb inh; 5,600 compounds, 78% hits; AID 651616; purified M. tuberculosis FBA, fluorescence read-out; in the data active = inhibition above about 27%
# GDH-TPI counter-2: GDH-TPI inhibition counter-screen for FBA inhibitors; shares compounds with FBA Mtb inh; GDH-TPI coupled enzyme counterscreen, fluorescence; inhibition, % at 1 µM; 5,600 compounds, 81% hits; in the data active = inhibition above about 10%
# CCHF vOTU inh-2: CCHFV vOTU protease inhibition, confirmation. shares compounds with CCHF vOTU inh-1. Recombinant CCHFV vOTU, Pep-AMC fluorescence. inhibition, % at 11.5 µM. 1,900 compounds, 17% hits
# A number is an active result; - = inactive; . = no result given; + = active, no number. Rule as the data show it, unless noted: active = inhibition above about 30%; inactive = the rest.
SMILES,RecA intein inh,DUSP3 inh,FBA Mtb inh,GDH-TPI counter-1,CCHF vOTU inh-1,3CLpro inhibitor,Mtb FBA inh conf,GDH-TPI counter-2,others
CCCCCC(=O)Nc1c2c(nc3ccccc13)CCC2,-,-,-,-,-,-,.,.,
COc1cccc2oc3ccc(C#Cc4ccccn4)cc3c(=O)c12,-,-,86.5,-,-,-,99.4,82.9,
Cc1ccc(CNC(=O)CN(C(=O)C2(C)CC(=O)N=C3C=CC=CN32)c2cccc(C)c2C)cc1 (configuration not stated),-,-,111,-,-,-,93,86,
CC(C)c1nc2oc3c(=O)[nH]cnc3c2c2c1COC(C)(C)C2,-,-,44,-,-,-,196,182,
CC1(C)Cc2c(c(-c3ccco3)[nH]c(=O)c2C#N)CS1,-,-,30,-,32,-,-,17,CCHF vOTU inh-2=-
COc1cccc(-c2nc3ccccc3s2)c1O,.,-,-,-,-,-,.,.,
OC(c1ccccc1)(c1ccccc1)C1CCN(CCCOc2ccc(OC(F)(F)F)cc2)CC1,.,.,.,.,30.7,.,.,.,CCHF vOTU inh-2=-
CCN(CC)CCn1c(-c2ccccc2)nc(=S)c2c1CC(C)(C)OC2,-,-,-,-,-,-,.,.,
c1ccc2nc(-c3nc4ccccc4o3)ccc2c1,-,-,69,-,-,-,118,104,
Cc1cccc(CS(=O)(=O)c2ncc(Cl)c(C(=O)NCc3ccccc3)n2)c1,-,-,-,-,-,-,.,.,
CCc1nc2c(OCCn3cccc3)cccn2c1N(C)C(=O)C1CC1,.,.,-,-,-,.,.,.,
N#Cc1c(NC(=O)c2ccc(Br)o2)n(-c2ccccc2)c2nc3ccccc3nc12,-,-,48,-,30,-,34,25,CCHF vOTU inh-2=-
Cc1ccc(Nc2nc(N)c3ccccc3n2)cc1C,-,-,-,-,-,-,.,.,
CCOC(=O)N1CCC(N2CCCC(C(=O)c3ccc4cc(OC)ccc4c3)C2)CC1 (configuration not stated),-,-,107,-,-,-,116,91,
CCc1ccc([C@@H]2C[C@H]3[C@@H](CN2S(=O)(=O)c2ccc(C)cc2)C(=O)C[C@@H](c2ccc(C)cc2)N3S(=O)(=O)c2ccc(C)cc2)cc1,.,.,-,-,34,.,.,.,CCHF vOTU inh-2=-
Cc1sc2nc(-c3ccccn3)[nH]c(=O)c2c1-c1ccccc1,-,-,31,-,-,-,46,37,
CCOC(=O)C(C)On1c(-n2nc(C)cc2C)nc2ccccc2c1=O (configuration not stated),-,-,-,-,-,-,.,.,
CCN(C(=S)NC(=O)c1ccco1)c1cccc2ccccc12,.,.,29,-,46,.,92,73,CCHF vOTU inh-2=-
COc1ccc2c(c1)NP(=S)(c1ccccc1)N2C (configuration not stated),.,.,27,-,38,.,67,55,CCHF vOTU inh-2=-
COc1ccc(/C(C)=N/N=C2/NC(=O)CC(C(=O)O)S2)cc1 (configuration not stated),-,-,-,-,-,-,.,.,
O=C(Nc1ccc(N2CCOCC2)cc1)c1ccc([N+](=O)[O-])cc1,-,-,-,-,-,-,.,.,
CC(C)(C)n1nnnc1C(c1cc2ccccc2o1)N(CCC#N)Cc1ccccc1 (configuration not stated),.,.,.,.,-,.,.,.,
CC(C)[C@H]1COCCS(=O)(=O)N1Cc1cccc(Cl)c1,-,-,-,-,-,-,.,.,
Nc1ncc2c(n1)-c1ccoc1CC2,-,-,36,-,-,-,125,103,
N#Cc1c(N)n(-c2cccc(O)c2)c2nc3ccccc3nc12,-,-,84,-,-,-,+,+,
OC[C@@H]1CN(Cc2ccc(Cl)cc2)C[C@H](n2cnc3c(Nc4ccccc4)ncnc32)O1,.,.,-,-,-,.,.,.,
COc1ccc(C(=O)CC(=O)c2ccccc2O)cc1OC,-,-,-,-,-,-,.,.,
C[C@@H](NC(=O)c1cc2c([nH]c3ccccc32)c(-c2ccccc2)n1)C(=O)O,-,.,29.1,-,-,-,70.5,61.0,
CCOC(=O)N1CCN(C(=O)COC(=O)C2CCN(S(=O)(=O)c3ccc(C)c(C)c3)CC2)CC1,-,.,-,-,-,.,.,.,

# Screening data (PubChem)
